An excerpt weighted towards active compounds, which were near 3.3% of everything screened.
MBD2 DNA inh – blocks human MBD2 binding to methylated DNA; Q9UBB5; AID 686964; TR-FRET, MBD2 binding to methylated oligonucleotide; actives 0.31% (n = 370,000); inhibition, % at 4.4 µM; in the data active means inhibition above about 13%
PfGluPho inh – PfG6PD (Plasmodium falciparum) enzyme inhibition. PfGluPho enzyme, NADPH resazurin-diaphorase fluorescence. inhibition, % at 20 µM. actives 0.78% (n = 350,000);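 active means inhibition reaching at least a set limit at 20 µM in the primary screen, cut at about 59% in these data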
UHRF1 MBD2 ctr – human UHRF1 methylated DNA binding inhibitors; UHRF1 binding to methylated oligo, TR-FRET; inhibition, % at 4.4 µM; actives 0.75% (n = 370,000); Q96T88; AID 687016; in the data active means inhibition above about 21%;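 further: UHRF1 SRA domain binding a hemimethylated CpG hairpin DNA probe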
Target sequence (Q96T88 whole entry, looked up, the tested form may be a part): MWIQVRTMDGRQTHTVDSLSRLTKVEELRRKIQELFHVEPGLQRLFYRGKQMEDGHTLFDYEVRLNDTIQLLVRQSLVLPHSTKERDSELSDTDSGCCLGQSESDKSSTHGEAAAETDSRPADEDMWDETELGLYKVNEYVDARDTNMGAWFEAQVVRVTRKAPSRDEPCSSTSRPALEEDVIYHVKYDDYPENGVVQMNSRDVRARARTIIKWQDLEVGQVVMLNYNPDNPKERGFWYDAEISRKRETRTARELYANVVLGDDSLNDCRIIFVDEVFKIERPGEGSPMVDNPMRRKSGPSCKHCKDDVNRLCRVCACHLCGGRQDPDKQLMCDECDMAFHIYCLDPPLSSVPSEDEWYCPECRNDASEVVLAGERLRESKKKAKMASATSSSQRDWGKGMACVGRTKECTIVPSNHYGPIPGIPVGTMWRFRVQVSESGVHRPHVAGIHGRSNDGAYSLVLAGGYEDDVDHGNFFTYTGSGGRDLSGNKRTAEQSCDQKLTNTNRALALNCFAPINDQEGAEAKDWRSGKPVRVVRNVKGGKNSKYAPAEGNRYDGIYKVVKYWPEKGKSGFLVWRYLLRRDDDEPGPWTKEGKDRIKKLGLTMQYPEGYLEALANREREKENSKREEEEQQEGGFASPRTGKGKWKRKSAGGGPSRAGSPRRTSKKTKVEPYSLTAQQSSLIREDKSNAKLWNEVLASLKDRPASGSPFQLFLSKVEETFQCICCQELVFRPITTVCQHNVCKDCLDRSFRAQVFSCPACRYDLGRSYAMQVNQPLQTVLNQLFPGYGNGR
PRMT1 FP inh – blocks human protein arginine methyltransferase 1 | Q99873 | recombinant PRMT1, activity-based probe fluorescence polarization | inhibition, % at 2.79 µM | actives 1.3% (n = 370,000) | AID 652257;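 active means inhibition above about 21% made by adding two undisclosed values, limit read from the data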
M18AAP inhibitor – blocks P. falciparum M18 aspartyl aminopeptidase; recombinant PfM18AAP, H-Glu-NHMec fluorogenic cleavage; inhibition, % at 7.35 µM; actives 1.2% (n = 290,000);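 active means inhibition above the campaign mean inhibition over all tested compounds plus 3 SD, cut at about 28% in these data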
PfGluPho conf – PfG6PD inhibition, single-dose confirmed | recombinant PfGluPho, NADPH-diaphorase-resazurin fluorescence | actives 34% (n = 2,400) | inhibition, % at 20 µM | AID 504753 | shares compounds with PfGluPho inh;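 active means inhibition of at least 50% at 20 µM in any single replicate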
Diaph ctr 10uM – diaphorase inhibition or oxidation at 10 uM NADPH. actives 39% (n = 820). diaphorase-coupled resazurin reduction, fluorescence, NADPH 10 uM. shares compounds with PfGluPho inh. inhibition, % at 20 µM;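 active means average inhibition reaching 50% or more with the compound at 20 µM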;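 further: resorufin red fluorescence formed as diaphorase reduces resazurin using NADPH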
Diaphorase 30uM – counter-screen for P. falciparum G6PD inhibitors: diaphorase inhibitors, oxidizers. shares compounds with PfGluPho inh. Diaphorase/resazurin coupled assay, resorufin fluorescence, 30 uM NADPH. inhibition, % at 20 µM. actives 29% (n = 820). AID 504863;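 active means inhibition averaging 50% or more, tested at 20 µM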
Numbers stand for hits; n = inactive; x = no result given.

SMILES | MBD2 DNA inh | PfGluPho inh | UHRF1 MBD2 ctr | PRMT1 FP inh | M18AAP inhibitor | PfGluPho conf | others
Oc1ccc(C2C[C@H]3CC[C@@H]2C3)cc1O (stereo partly drawn) | n | 79 | n | n | 83 | 77 | Diaph ctr 10uM=n;Diaphorase 30uM=n
Cc1ccc(NC(=O)CN(CCc2ccccc2)S(C)(=O)=O)cc1 | n | n | n | n | n | x
O=S1(=O)c2ccc(Br)cc2N2CCC[C@@H]2CN1Cc1ccc(Cl)cc1 | n | 63 | n | n | x | n
O=C(Nc1nc2ccccc2n1Cc1ccccc1)c1ccco1 | n | 80 | n | n | n | n
NC(=O)CSc1nc2cc([N+](=O)[O-])ccc2n1-c1cccc(C(F)(F)F)c1 | n | n | n | n | n | x
O=S1(=O)c2ccc(Br)cc2N2CCC[C@H]2CN1Cc1ccccc1 | n | 73 | n | n | x | n
CC(=O)c1ccc[n+](CC(=O)NC(C)c2ccccc2)c1 (stereo not drawn) | n | n | n | n | n | x
CCN(CC)CCNc1cc(C)nc2c1C(=O)C(=O)C=C2N1CCCCC1 | n | 75 | n | n | n | n
C(#CC1=CCCCC1)CNCC1CC1 | n | x | n | n | x | x
CC1CCN(Cc2nnc(-c3cccc(Br)c3)o2)CC1 | n | n | n | n | n | x
C[C@H]1[C@@H](c2ccccc2)Oc2ccc(Cl)cc2S(=O)(=O)N1Cc1ccc(Cl)cc1 | n | x | n | n | x | x
CCOC(=O)Nc1ccc2nc(N3CCCCCC3)sc2c1 | n | n | n | n | n | x
CC(SCC(=O)Nc1ccccc1)c1nc2ccccc2c(=O)[nH]1 (stereo not drawn) | n | 60 | n | n | n | 51 | Diaph ctr 10uM=n;Diaphorase 30uM=n
O=C(CSc1nc2ccc(Cl)cc2[nH]1)Nc1ccc2[nH]c(=O)[nH]c2c1 | n | 60 | n | n | x | n
COC(=O)/C=c1/sc2nc3ccccc3n2c1=O | n | 75 | n | n | n | n
CCC(Sc1ccc(C(=O)O)cc1)C(=O)O (stereo not drawn) | n | n | n | n | n | x
CC(C)N(C[C@@H]1CSCCS(=O)(=O)N1)C1CCCCC1 | n | x | n | n | x | x
Fc1ccccc1-c1n[nH]c(=S)n1N=Cc1ccc(-c2ccccc2)cc1 | n | x | n | n | x | x
CN(C(=S)Nc1cccnc1)c1ccc(O)cc1 | n | 67 | n | 33 | n | n
N#Cc1c(NC(=O)Cn2nc(C(F)(F)F)c3c2CCCC3)sc2c1CCC2 | n | 70 | n | n | n | n
O=C(CSc1nncn1-c1ccccc1)Nc1ccccc1F | n | n | n | n | n | x
CCc1ccc(NC(=S)N(CCN(C)C)C(C)c2ccncc2)cc1 (stereo not drawn) | n | n | n | n | n | x
O=C(CN1C(=O)CSc2ccc(S(=O)(=O)N3CCCCC3)cc21)NCc1cccnc1 | n | n | n | n | n | x
CCOC(=O)c1c(-c2ccc(OC)cc2)csc1NC(=O)CCN1C(=O)c2ccccc2C1=O | x | 62 | x | x | n | n
C=CCn1c(SCC(=O)N2CCOCC2)nc2scc(-c3ccco3)c2c1=O | x | n | x | x | n | x
SMILES | MBD2 DNA inh | PfGluPho inh | UHRF1 MBD2 ctr | PRMT1 FP inh | M18AAP inhibitor | PfGluPho conf | others
O=C(Nc1nc2ccccc2n1CCN1CCOCC1)c1ccc(Cl)cc1 | n | 68 | n | n | n | n
COCCCNC(=O)C[C@H]1C[C@@]2(C(=O)OC)C(=C[C@H](COCc3ccccc3)O[C@@H]2C)N(CCc2ccc(OC)c(OC)c2)C1=O | n | x | n | n | x | x
Cc1ccc(N2C(=O)N3[C@H](c4ccc(F)cc4)[C@@H]4C(=O)N(C5CCCCC5)C(=O)[C@@H]4[C@]3(Cc3ccccc3)C2=O)cc1 | n | n | n | n | n | x
Cc1ccc(C)c(-c2csc(N/N=C/c3ccco3)n2)c1 | n | n | n | n | n | x
COc1cc(/C=C2\SC(c3ccc(C)cc3)=NC2=O)cc(OC)c1O | n | 75 | n | n | n | 53 | Diaph ctr 10uM=n;Diaphorase 30uM=n
O=C(COc1cccnc1[N+](=O)[O-])NCCc1ccc(Cl)cc1Cl | n | n | n | n | n | x
CN(C(=S)Nc1ccc(Oc2ccccc2)cc1)c1ccc(O)cc1 | n | 78 | n | n | n | n
CN(C(=S)Nc1ccc(SC(F)F)cc1)c1ccc(O)cc1 | n | 70 | n | 30 | n | n
Cn1ncc(Br)c1C(=O)N/N=C/c1cccc(OC2CSC2)c1 | n | 115 | n | n | n | 91 | Diaph ctr 10uM=91;Diaphorase 30uM=81
C[C@H]1COc2cc(N3CCCC3)ccc2S(=O)(=O)N1C | n | x | n | n | x | x
O=CNc1ccc2c3c(cccc13)-c1ccccc1-2 | n | 104 | n | n | x | n
C=C(C)CSc1nc2sc(C)c(C)c2c(=O)n1C | n | x | n | n | x | x
CN(C)C=Nc1ccc2nc3c(cc2c1)[nH]c1ccccc13 | n | 80 | n | n | n | 54 | Diaph ctr 10uM=n;Diaphorase 30uM=n
O=C1CC(c2ccc(O)c(O)c2)Oc2cc(O)cc(O)c21 (stereo not drawn) | n | n | n | n | x | x
COc1ccccc1N1CCN(/N=C/c2cc(OC)c(O)c(OC)c2)CC1 | n | 76 | n | n | n | n
Cc1ccc(S(=O)(=O)N2c3ccccc3C[C@H]2CCC(=O)c2ccccc2)cc1 | n | x | n | n | x | x
Fc1ccc(C2C3=C(Nc4ncnn42)c2ccccc2OC3c2ccncc2)cc1 (stereo not drawn) | n | 61 | n | n | n | n
O=C(NCCc1ccccc1)OCc1cn(Cc2ccc(F)cc2F)nn1 | n | x | n | n | x | x
Fc1ccc(-c2csc3[n+]2CCS3)cc1 | n | n | n | n | n | x
S=c1nc[nH]c2c1ncn2-c1ccc(Cl)cc1 | n | 66 | n | n | x | n
COc1ccc(S(N)(=O)=O)cc1C(=O)N1CCCC1 | n | n | n | n | n | x
CCSC(=Nc1ccccc1)N1CCOCC1 | n | n | n | n | x | x
Cc1sc2nc(CN3CCN(c4ccc(O)cc4)CC3)[nH]c(=O)c2c1C | n | 79 | n | n | 32 | n
COc1ccc(-c2cc(=O)oc3cc(OCC(=O)Nc4ccc(CCO)cc4)ccc23)cc1 | n | n | n | n | n | x
O=C(CNC(=S)N(CCCN1CCOCC1)Cc1cccs1)N1CCCCCC1 | n | n | n | n | n | x
COc1cc(CCC(C)=O)ccc1OC(=O)c1c(-c2c(F)cccc2Cl)noc1C | n | x | n | n | x | x
O=C(NCC(c1ccccc1)c1ccccc1)[C@H](Cc1c[nH]c2ccccc12)NC1(C(=O)NC2CCCCC2)CCCCCC1 | n | x | n | n | x | x
O=C(Nc1ccccc1)Nc1c(-c2ccc(F)cc2)nc2ncccn12 | n | x | n | n | x | x

From PubChem BioAssay
